Assay outcomes: PubChem, National Center for Advancing Translational Sciences (NCATS)
Most compounds without a hit are left out; they make up all but 7.4% or so of the library.
Luc counter – Counterscreen for Luciferase (Kinase-Glo TM) Inhibition; Kinase-Glo luciferase, ATP luminescence, 8 min; Potency, µM (doses to about 38.3 µM), without a hit: at the top dose activity change, negative = inhibition, most hits filed as inhibitors; actives 0.28% (n = 200,000); AID 1379, 2008; also: % is scaled to controls: 0 for no effect and ±100 for the full control effect; nearly all actives have a fitted effect of over 60% in size
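Light output from Kinase-Glo luciferase with luciferin and 10 uM ATP in 50 mM imidazole pH 7.2, KCl, MgCl2, Tween 20, BSA; compound pin-delivered, 8-min ambient incubation, then luminescence read.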
ELG1 genotox – qHTS screen for small molecules that induce genotoxicity in human embryonic kidney (HEK293T) cells expressing luciferase-tagged ELG1 | HEK293T ELG1-luciferase reporter, luminescence, 16 h | Potency, µM (highest dose often 46 µM), inactives show top-dose activity change, positive = activation, hits mostly activators | actives 1.3% (n = 330,000); also: % of control where 0% means no effect; nearly all actives have a fitted effect of over 60% in size
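Cells (2,000/well) expressing the ELG1-luciferase fusion are dosed by pin tool and kept 16 hr at 37 °C, 5% CO2. Signal comes from ONE-Glo luciferase reagent after 30 min at room temperature.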
SMN2 splice enh – qHTS Assay for Enhancers of SMN2 Splice Variant Expression; HEK293 SMN2-luciferase splicing reporter, luminescence, 30-36 h; Potency, µM (highest dose often 46.1 µM), without a hit: at the top dose activity change, positive = activation, most hits filed as activators; actives 2.8% (n = 210,000); AID 1458, 2008; also: % of control where 0% means no effect; nearly all actives have a fitted effect of over 55% in size
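HEK293 cells carry an SMN2 […]–luciferase reporter in which exon 7 inclusion puts luciferase in frame. Cells were plated 10-12 h before compound addition, then incubated 30-36 h at 37C. ONE-Glo luminescence was read; sodium butyrate at 4.5 mM final served as control.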
NPC1 promoter act – qHTS Assay for NPC1 Promoter Activators | AID 485313, 2010 | actives 2.4% (n = 320,000) | Huh7 NPC1 promoter luciferase reporter, 24 h | Potency, µM (doses to about 9.22 µM), without a hit: top-dose activation, hits mostly activators; also: % of control where 0% means no effect; nearly all actives have a fitted effect of over 60% in size
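Luminescence read-out of NPC1 promoter-driven luciferase in stably transfected Huh7 cells; compounds delivered in DMSO and left 24 h at 37C, 5% CO2, qHTS titration format.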
FLuc counter – qHTS profiling assay for firefly luciferase inhibitor/activator using purifed enzyme and Km concentrations of substrates (counterscreen for miR-21 project) | actives 6.9% (n = 360,000) | Luciferin 4-monooxygenase (Photinus pyralis), P08659 | Potency, µM (top dose mostly 57.5 µM), for the others: at the highest dose activity change, negative = inhibition, actives largely listed as inhibitors | purified FLuc, Km substrates, luminescence inhibition;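 also: plate controls were vehicle for no effect and reference inhibitor for full effect; nearly all actives have a fitted effect of over 55% in size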
Target sequence (P08659 whole entry, looked up): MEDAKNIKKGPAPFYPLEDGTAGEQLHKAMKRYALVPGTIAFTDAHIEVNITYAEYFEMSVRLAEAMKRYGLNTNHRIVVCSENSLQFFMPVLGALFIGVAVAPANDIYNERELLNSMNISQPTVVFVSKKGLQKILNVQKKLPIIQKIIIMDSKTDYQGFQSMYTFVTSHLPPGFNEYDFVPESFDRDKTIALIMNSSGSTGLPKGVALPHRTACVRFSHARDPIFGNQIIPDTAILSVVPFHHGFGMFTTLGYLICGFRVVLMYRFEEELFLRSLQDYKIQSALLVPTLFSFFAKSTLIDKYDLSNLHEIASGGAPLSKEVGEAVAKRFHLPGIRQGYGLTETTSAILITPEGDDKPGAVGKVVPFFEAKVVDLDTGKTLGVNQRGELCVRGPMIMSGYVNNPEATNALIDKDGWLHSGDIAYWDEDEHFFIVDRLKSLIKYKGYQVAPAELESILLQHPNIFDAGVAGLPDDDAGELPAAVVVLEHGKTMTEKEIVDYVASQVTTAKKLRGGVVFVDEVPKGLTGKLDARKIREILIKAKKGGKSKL
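Purified P. pyralis luciferase, 10 nM final, with Km-level 10 uM D-luciferin and 10 uM ATP in 50 mM Tris acetate pH 7.5, 10 mM Mg acetate, 0.01% Tween-20, 0.05% BSA; 6-point qHTS titration about 60 µM downward; luminescence read.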
Rab9 prom act – qHTS Assay for Rab9 Promoter Activators; AID 485297, 2010; actives 2.8% (n = 320,000); Huh7 Rab9 promoter-luciferase reporter, luminescence, 24 h; Potency, µM (doses to about 9.22 µM), without a hit: at the highest dose activation, negative = inhibition, hits mostly activators; also: % of control where 0% means no effect; nearly all actives have a fitted effect of over 60% in size
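Stable Rab9-luc Huh7, 1500 cells/well, 2 h settle; cmpd in DMSO, 24 h, 37 °C/5% CO2; luciferase reagent 10 min RT; luminescence.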
* marks the source's active call; other numbers are inactive results; [ ] = dose if it differs, or a comment. Calls follow the shape of the dose curve; as a rule, active = well fitted curve in the direction sought with a large enough effect; inconclusive = small, poorly fitted or top-dose-only effect, or another doubt; inactive = no such curve, though single readings can be large; an effect the other way counts as inactive or inconclusive. Potency is read from the fitted curve at half-maximal effect.

Results for O=C(Nc1ccc2c(c1)OCCO2)c1cccn(Cc2ccccc2)c1=O ?
FLuc counter: 11µM*

How did Cc1cccc(OCCn2c(=O)oc3ccc(C)cc32)c1 do in these assays?
Luc counter: -18%; ELG1 genotox: inconclusive; NPC1 promoter act: 18%; FLuc counter: 19µM*; Rab9 prom act: inconclusive

How did O=C(c1cc2c(s1)-c1ccccc1OC2)N1CCC2(CC1)OCCO2 do in these assays?
Luc counter: -5%; ELG1 genotox: inconclusive; SMN2 splice enh: 5.6µM*; NPC1 promoter act: inconclusive; FLuc counter: 6.7µM*; Rab9 prom act: 0.89µM*

How did O=C(O)c1ccccc1Nc1cccc(C(F)(F)F)c1 do in these assays?
Luc counter: 0%; ELG1 genotox: 0%; SMN2 splice enh: -25%; NPC1 promoter act: 1%; FLuc counter: 15µM*; Rab9 prom act: -11%

What do the screens show for `CC(Oc1ccc(Br)cc1)C(=O)N(Cc1nc(-c2ccccc2)no1)C(C)C` (stereo not drawn)?
SMN2 splice enh: -43%; FLuc counter: -12%

Results for CN(C)C(CNC(=O)Cc1ccc(Br)cc1)c1ccccc1 (stereo not drawn) ?
ELG1 genotox: 4%; NPC1 promoter act: -3%; FLuc counter: -2%; Rab9 prom act: 0%

What do the screens show for `Nc1ccc(Oc2ccc(N)cc2)cc1`?
SMN2 splice enh: 6%

Results for CO[C@H]1[C@H](O)[C@H](O[C@@H]2[C@H](Oc3cccc4c(O)c5c(=O)oc6ccc(C)c7c(=O)oc(c34)c5c67)O[C@@H](C)[C@H](O)[C@H]2O)O[C@@H](C)[C@@H]1O ?
Luc counter: -2%[7.66 µM]; SMN2 splice enh: 19%[9.22 µM]

What do the screens show for `C=CCOC(C)=O`?
SMN2 splice enh: -9%

Results for CCCCCCOC(=O)c1ccccc1N ?
Luc counter: -3%; ELG1 genotox: inconclusive; SMN2 splice enh: 22%; NPC1 promoter act: 1%; FLuc counter: 17µM*; Rab9 prom act: -4%

What do the screens show for `Cc1c(C(=O)N2CCOCC2)sc2nc(-c3ccccc3)cn12`?
Luc counter: -4%; ELG1 genotox: inconclusive; SMN2 splice enh: inconclusive; NPC1 promoter act: 4µM*; FLuc counter: 17µM*; Rab9 prom act: 2.5µM*

How did Cc1ccc(C(=O)COC(=O)c2cccc(NC(=O)c3ccc(Br)cc3)c2)cc1 do in these assays?
SMN2 splice enh: inconclusive; FLuc counter: 1.2µM*

How did COc1ccc(CN2C(=O)NC(=O)/C(=C\c3ccco3)C2=O)cc1 do in these assays?
Luc counter: -2%; ELG1 genotox: -1%; SMN2 splice enh: 1%; NPC1 promoter act: -9%; FLuc counter: 24µM*; Rab9 prom act: -2%

How did CCOc1ccc2nc(N=Nc3c(O)[nH]c(=S)[nH]c3=O)sc2c1 do in these assays?
Luc counter: -8%; ELG1 genotox: -6%; SMN2 splice enh: 3%; NPC1 promoter act: -4%; FLuc counter: 19µM*; Rab9 prom act: -1%

How did COc1cccc(OCc2cc(C(=O)N3C[C@H]4C[C@@H](C3)c3cccc(=O)n3C4)no2)c1 do in these assays?
ELG1 genotox: 18µM*; NPC1 promoter act: 3.2µM*; FLuc counter: 17µM*; Rab9 prom act: 4µM*

Results for O=C1NC(=O)N(c2ccc(F)cc2)C(=O)/C1=C/c1ccsc1 ?
Luc counter: -2%; ELG1 genotox: 2%; SMN2 splice enh: 9%; NPC1 promoter act: 5%; FLuc counter: 19µM*; Rab9 prom act: -1%

How did COc1cc2c(cc1OC)[C@]13CC[N@+]4(C)CC5=CCO[C@H]6CC(=O)N2[C@@H]1C6[C@@H]5C[C@]34O (stereo partly drawn) do in these assays?
Luc counter: -4%[7.66 µM]; SMN2 splice enh: -2%[9.22 µM]

How did CCOc1ccc(-c2cc(C(=O)N3CCN(c4cccc(C(F)(F)F)c4)CC3)c3ccccc3n2)cc1 do in these assays?
FLuc counter: 2.4µM*

What do the screens show for `CCCC[N+](=O)[O-]`?
SMN2 splice enh: 1%

How did COc1ccc2c(c1)NP(=S)(Oc1ccccc1)N2 (stereo not drawn) do in these assays?
ELG1 genotox: inconclusive; NPC1 promoter act: 19%; FLuc counter: 6.7µM*; Rab9 prom act: 0%

How did Cc1ccc(Cn2cc(C=O)c(-c3ccc(F)cc3)n2)cc1 do in these assays?
ELG1 genotox: 0%; NPC1 promoter act: 5%; FLuc counter: inconclusive; Rab9 prom act: -2%

Results for O=c1c2ccccc2nc(/C=C/c2cccnc2)n1Cc1ccccc1 ?
Luc counter: -1%; ELG1 genotox: -5%; NPC1 promoter act: -4%; FLuc counter: 27µM*; Rab9 prom act: -5%

Results for Oc1c(Cl)c(Cl)c(Cl)c(Cl)c1Cl (tested in a mixture with another compound) ?
Luc counter: -3%[7.66 µM]; SMN2 splice enh: -16%[9.22 µM]

Results for O=C(Nc1ccccc1Cl)OC1CN2CCC1CC2 (stereo not drawn) ?
ELG1 genotox: 2%; NPC1 promoter act: -1%; FLuc counter: -7%; Rab9 prom act: -2%

What do the screens show for `COc1cc2c(cc1OC)[C@@]13CCN4C=C5CCO[C@H]6CC(=O)N2[C@@H]1C6[C@H]5C[C@H]43` (stereo partly drawn)?
Luc counter: -4%[7.66 µM]; SMN2 splice enh: -13%[9.22 µM]

What do the screens show for `[O-]/[N+](=C/c1cccnc1)c1ccc(Br)cc1`?
Luc counter: 0%; ELG1 genotox: inconclusive; SMN2 splice enh: 13µM*; NPC1 promoter act: 5.6µM*; FLuc counter: -4%[2.3 µM]; Rab9 prom act: 2.8µM*

What do the screens show for `COC1=CC(=O)OC(CCc2ccccc2)C1` (stereo not drawn)?
SMN2 splice enh: -4%

What do the screens show for `CC(C)CNCCc1ccccn1`?
Luc counter: -4%[7.66 µM]; SMN2 splice enh: -21%[9.22 µM]

How did S=c1[nH]nc(-c2ccc3ccccc3n2)n1-c1ccc2c(c1)OCCO2 do in these assays?
ELG1 genotox: 6%; NPC1 promoter act: 0%; FLuc counter: inconclusive; Rab9 prom act: -3%

Results for COc1ccc(N=Cc2c(O)n(C)c(=O)n(C)c2=O)cc1 ?
ELG1 genotox: 13%; NPC1 promoter act: 4%; FLuc counter: 13µM*; Rab9 prom act: 3%

What do the screens show for `N[C@@H](Cc1ccccc1)P(=O)(O)O`?
Luc counter: -1%[7.66 µM]; SMN2 splice enh: -1%[9.22 µM]
